The source of these data is the supplement of paper PMC12632987.

In all, about 1,800 sequences were measured (“median log2 fold change of GCK-ALFA target abundance (FLAG IP / Myc IP barcode read proportion)”: median about 0.14, lowest 2% from about -0.84 on). The full list was thinned out, with the lowest values kept by preference.

The chains are these.
T1: TRAF2, Q12933
T1 chain: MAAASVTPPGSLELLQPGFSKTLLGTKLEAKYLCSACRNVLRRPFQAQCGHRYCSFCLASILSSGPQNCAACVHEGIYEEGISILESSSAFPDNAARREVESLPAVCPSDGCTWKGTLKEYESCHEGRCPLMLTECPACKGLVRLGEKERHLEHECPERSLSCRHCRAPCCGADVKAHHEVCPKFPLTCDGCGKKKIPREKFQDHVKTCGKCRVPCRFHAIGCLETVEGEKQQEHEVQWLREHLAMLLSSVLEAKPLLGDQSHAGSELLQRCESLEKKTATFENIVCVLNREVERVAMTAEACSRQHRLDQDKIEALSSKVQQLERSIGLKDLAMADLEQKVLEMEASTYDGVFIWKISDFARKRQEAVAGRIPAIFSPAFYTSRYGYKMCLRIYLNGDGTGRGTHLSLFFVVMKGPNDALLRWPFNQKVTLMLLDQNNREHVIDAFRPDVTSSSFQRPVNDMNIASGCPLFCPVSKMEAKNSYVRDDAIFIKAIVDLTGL

B1: traf2_out_20_3_2107 (protein)
chain: KELEEELEKELEEAIKLLEEAAKLADEETAKRLEELRKRVEASRELPYTDRLVALSEVRREVLALAQEAEAAGKEELAKVLEEAADELNKAMNLLMKIIE
B2: traf2_out_15_48_1346 (protein)
chain: DIEKEQKIASEIADDSDKLKDKVAKELEELQKKANPEEAAILDELIAAIRSGASLRTVRGLLLQAQPKFSPETAAKLKALAEEIDELIRENSKRYNEVLK
B3: traf2_out_18_117_1795 (protein)
chain: SEREEIIEELEELAERLGKAASELGKAVLDNWEKLTPEEKSEAMDVLADLSAVRRRAQELIHKIKTENIPVEEARKELEELKKEAEAALAAAEAKIARIK
B4: traf2_out_9_108_2595 (protein)
chain: MTEEEKEEETYEKILKLAKDFLERYDVSEELRADMEAAIEQAEKLRKEGEKRTANILIAISTARVAYEIGEEAVKDFLAELKKIDERSYNAAKRMVKLLK
B5: traf2_out_13_95_1087 (protein)
chain: SAETNAKINEIADKMMEKIEAILDKLSEEVADDPELKAEVEAAKELAITRGVNEAIHKLRELSKAHPEYKEKLDKAIDEIEKVKREASKEISKLLKEEKE
B6: traf2_out_6_3_2532 (protein)
chain: SHMSLLKDAKTVLENMGITTIEELKALVKAEVNAIKKLISRKDVDEADLAGARSVVALSRAMVEVAKETLPDFTEEDYEELNKLLEETEKLIKEREEKLK
B7: traf2_out_17_178_1748 (protein)
chain: NEEELKKIINEKNNEIADIAEKLAEEILKLAKEDPSISPETLALIEEARRNGSHNTAVALFLEASKNEETKKKVEELHKKASEEMNKLAKEREEAIEKYK
B8: traf2_out_11_104_639 (protein)
chain: LTREQAREFNDFAMAKEDEARAVAAELAAALEAAGETAAAARVRAALAHPGAGISTFRNLLEDLLPTLSPAAAAQARAAIARLAALQREVSAKLNELEAK
B9: traf2_out_6_156_2377 (protein)
chain: TKEEILKKAKEKIEKEIKKLAEASEEKKIKYISEIAGAVYKALQALREAGASVEEIKKAVEELKKVAEEEAKKAGLPEDTINLLLSSINAVGEVALREAE
B10: traf2_out_17_178_1665 (protein)
chain: TKEEERKKISELTDKLIDLAEAAADRALALAEREGDLSPEELAALREARRRGSATDVRALMRRWIPRLRSAAELGALLEEFEAEYRKLSKEIAEAYEKYE
B11: traf2_out_11_155_731 (protein)
chain: EKKEKARREIVDFAIEQGDELEAFVEALIKEVEKEDPELAKELRAVFEEHRKYSARSAALAAIDVLRKHGYEERAEELEKKIEEANKKASEFIKKIEEEL
B12: traf2_out_20_38_2042 (protein)
chain: EEEEKEEEQIELDVEIANEALDEVEERFAKWRAEGLSLEEIAERVKEEIRKAFKEAGLEEKLPEYLEQIDLVRDSPDAERLLERILARALALVRRKKREK
B13: traf2_out_20_38_2028 (protein)
chain: SEEEEEKKRLEELIKVANEAYDKAEKKIAKLKAEGKTIEEIAEEAKEEVERILSEVGLEEEREELIEDIDRVLDSPDAERLIARILARAVALAYQKELQK
B14: traf2_out_20_38_2026 (protein)
chain: SMEEEEEKKLEELIKVAQEAYDEAEKKIEELKKEGKSIEEIAEIAKEEIERILSEEGLEEEKEELIEEVDLVLDSPDAERLIARILARAVALAHQKRLEK
B15: traf2_out_5_189_2315 (protein)
chain: SAREEEQKALNEKAKEIGKEVTKLINEMKKEGKSWEEIAEKMLEKMKTLPVDDAALYSGIFYSIMLGEAIANNDEKLKEIAEKFREKAKELIKEKEKKEA
B16: traf2_out_17_162_1608 (protein)
chain: MELEEKLKKLKELLEELEKKLKRLEEKLKNIEKLSKEELSDLLVEASEARRKALEALEEIKKLKEKLDKEEYEKLSKRFEEIAEKFQRIANKFYKELEKK
B17: traf2_out_3_89_2292 (protein)
chain: SEERERKIRLARERAERYARGFEKSARRVAKEMLKEGYSLETLRGVLEAARTALVEVFREELRELGLSEEDIRELVEELERRLREIVEKVLEEAEKKRKE
B18: traf2_out_20_3_2164 (protein)
chain: SELEKKLEEELERALKLLKKAAELSDEETKKKLKELIERLKESRSLSPSDRLVVVSEVRREVLLLAQKAKAEGKEELAKLLEEAAEELNRAMQLLYEIIE
B19: traf2_out_13_95_1191 (protein)
chain: EEEKRKKYAERTNAIADELLDHADAKIAELEAATGDPELGAELRRVLDRGGVSALIHRIRELAKEDPAYREAYEAAAAELEAKRREAGRRVAEAEKEIEA
B20: traf2_out_17_162_1521 (protein)
chain: SPLEAELKALEAELEALKKKLEELKKKLENLDKMSKEELTDLLVEASEARRKALELAERLKRLKPLIGEERAGALIAEAEAIAEELQKIANKIYKKLEEK
B21: traf2_out_17_162_1578 (protein)
chain: EELKKELEELKKKLEELKKKLKEFEKKLPELPKMSYEELTDLLVEVSELKREARELAEKLEELGKKLGEEEIKKLVEEAKEIAEKLQKIANKIYKEIEKK
B22: traf2_out_20_3_2068 (protein)
chain: EELEKELEEALEKALALLKKAAALADPETAAELDALIKELKASKELSVSDRLVAVSAVRRRVLRLAEEAEAAGDAELAAVLNKAADALNRAAQLLYQILQ
B23: traf2_out_15_48_1358 (protein)
chain: STEALRETARKVADLIDATLDEVAKELKALLPKAKPEVKPILEEAIRVASTHRSINDTIALLEEAIKKSDPELAKELQELRDRLLATQKEASKLINETEK
B24: traf2_out_17_162_1493 (protein)
chain: SELEEKKKKLEKELKELKKKLKELEKKLENIEKLSKEELTDLLVEASELKRKARQLAEEYKKLLKKTGDKELEKLIKEAEELAERAQKIANKIYKEIEKK
B25: traf2_out_20_3_2136 (protein)
chain: SELEEELKKELEKAKKLLEKAAALADKETAAKLKALIKRLEASEELSPEDRLVEFSEIRREVLELALAAEAAGKAELAKLLNEAADALNKAMNLLMKIIE
B26: traf2_out_8_15_2548 (protein)
chain: SIKEAAEKDIARLKALSDGDKESLINTLLGMAKGELRLAKIYKEEGRKEEALRTLEYARIYAEAALELAKEIGSPRLEEIKKEVEELEKEIEELRKEIEA
B27: traf2_out_20_3_2212 (protein)
chain: EELRKKVEEELEKIRELLEKAKPRLPEEDYARLKELLERAEEALKEDPSDALVELSELKALLLRLSQEARAAGDEELAALLDEAADAANKAANLVYKILE
B28: traf2_out_20_38_2001 (protein)
chain: SAEEEEEEKLKKIIDVANEAYDEASKEIEELKAAGKSVEEIAEIVRAKVRELLTAAGLEEELEELLADIDRALSSPNALRLFARIRARAVALVKQKELNE
B29: traf2_out_1_27_1004 (protein)
chain: STEEERELLRRANREIGRASPEERVEVIVRALEEALARGLESPEHIAVVLILSLGEEEERRRAIEAAEEVLRAAGVSEEAIERMRRRVESGWARLDKLLA

The test deals with T1, TRAF2, Q12933. The experiment in a line: median log2 fold change of GCK-ALFA target abundance (FLAG IP / Myc IP barcode read proportion) (log2 ratio); each designed protein is fused to an ALFA-tag nanobody in HEK293 cells to bring the named protein to FLAG-tagged glucokinase (GCK); Myc marks an untargeted standard; higher = target protein stabilised (more abundant). The settings on record: target protein: 3xFLAG-MCP-GCK-ALFA reporter; HEK293 landing pad (RPLP). The essentials: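 An ALFA-nanobody-fused binder library was recombined into HEK293 landing-pad cells and induced with 2 μg mL^−1 doxycycline. Cells were transfected with a plasmid expressing a FLAG-tagged target and a Myc-tagged standard. After 48 h, lysates underwent anti-FLAG and anti-Myc immunoprecipitation, and circular RNA barcodes were reverse transcribed, amplified and sequenced. Target abundance is the per-binder median log2 ratio of FLAG to Myc barcode read proportions. Barcodes needed ≥10^−7 proportion in both replicates, binders ≥3 barcodes per replicate, and a 10^−6 pseudocount was added; the two replicates were pooled.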
In the case of B1, the “median log2 fold change” value worked out at 0.327.
For the molecule B2, the “median log2 fold change” value worked out at 0.203.
The same measure for B3: 0.171; for B4: -0.632; for B5: 0.249.
As for B6, the “median log2 fold change” value is -1.3.
As for B7, the “median log2 fold change” value amounted to 0.486.
Regarding B8, the “median log2 fold change” value worked out at 0.214.
As for B9, the figure is 0.122.
As for B10, the figure is 0.057; as for B11, 0.0471.
As for B12, the figure is -0.0369; as for B13, -0.966.
For the molecule B14, the “median log2 fold change” value was -0.0149.
The same measure for B15: 0.387; for B16: -0.073; for B17: -1.24.
As for B18, the figure is -0.157.
The same measure for B19: 0.242.
Take B20: the “median log2 fold change” value was found to be 0.311.
As for B21, the figure is 0.34; as for B22, -0.0614; as for B23, 0.33.
For the molecule B24, the “median log2 fold change” value amounted to 0.47.
The same measure for B25: 0.345; for B26: 0.203.
B27: the “median log2 fold change” value is -0.0318.
In the case of B28, the “median log2 fold change” value is -1.24.
As for B29, the “median log2 fold change” value was 0.0667.
